From PubChem BioAssay come the findings set out here.

The nature of test [1]: inhibitors of TNFa-induced NFkB p65 translocation, primary screen, imaging, HUVEC, MLSMR starter and 10KST1 sets (AID 438;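 active means inhibition above 20% together with a positive visual image hit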;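 further: compound added about 3h40 before a 20 min TNFalpha stimulation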;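 on inhibition: signal is the nuclear over cytoplasmic p65 intensity ratio per well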). Particulars: HUVEC TNFa-induced p65 nuclear translocation; cell count: measured here: nuclei count (cytotoxicity indicator), at 2.08 µM; inhibition: at 2 µM, stronger effect = higher value, 0% TNFa-plus-vehicle, 100% no-TNFa wells.
The nature of test [2]: reduction of polyQ htt aggregates in cells – imaging, exon1htt(103Q)mCFP cells, high-content imaging, primary screen (AID 483;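 active means visual image review flags a hit and inhibition of aggregation exceeds 20%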;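 further: compound exposure lasted 3 days before fixation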;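 on nuclei count: percent of the per-plate median nuclei count of sample wells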). Particulars: exon1htt(103Q)mCFP cell line, aggregate imaging, at 2 µM; inhibition of aggregation: stronger effect = higher value; nuclei count: measured here: cell count, toxicity.
Test [3] can be described thus: endothelial E-selectin expression blockers – imaging, HUVEC, immunofluorescence, MLSMR starter and 10KST1 sets, primary screen (AID 487;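 active means visually confirmed hit in the image check and inhibition above 20%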;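 on inhibition: signal is fraction of cell area covered by stained E-selectin grains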;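 on nuclei count: 100% = median nuclei count of all wells on the same plate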). The conditions noted are these: HUVEC TNFalpha-induced E-selectin immunofluorescence imaging, at 2 µM; inhibition: stronger effect = higher value; nuclei count: measured here: cell number, toxicity.
A short description of test [4]: Primary imaging screen for DUSP6 inhibitors that restore phospho-Erk in transfected HeLa cells, chemical complementation (AID 609;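 active means compounds giving at least 50% inhibition in the cell-based MKP-3 phosphatase rescue imaging test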;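 on inhibition: phospho-Erk level distribution per well compared with pooled transfected vehicle control wells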). Particulars: HeLa MKP-3 transfected, phospho-Erk imaging KS statistic, at 10 µM, cells stimulated with TPA for 15 min.
Test [5] has as its target Dual specificity protein phosphatase 6 (Homo sapiens) (UniProt Q16828). The description is as above. Particulars: HeLa MKP-3 transfected, phospho-Erk imaging KS statistic; at 10 µM; stronger effect = higher value; cells stimulated with TPA for 15 min.
The target of test [6] is Voltage-gated potassium channel subunit beta-2 (Rattus norvegicus) (UniProt P62483). Kind of test: inhibitors of rat Kvbeta2 reductase activity – biochemical, NADPH fluorescence, primary screen (AID 622;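 active means fluorescence slope higher than the sample average by over 3 SD, cut at about -0.22 in these data, passing the limit was not always enough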;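 further: slope of raw intensity against log time taken from 70 to 1610 s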). The conditions noted are these: recombinant KvBeta, 4-cyanobenzaldehyde reduction, at 10 µM, stronger effect = higher value.
The target is the same in test [7]. Kind of test: enhancers of rat Kvbeta2 NADPH turnover – biochemical, NADPH fluorescence, primary screen (AID 623;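 active means NADPH fluorescence slope more negative than the mean of all samples by about 3 SD, 99.7% confidence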;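 further: fluorescence intensity change per second fitted from 20 to 320 s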). The conditions noted are these: Recombinant KvBeta, NADPH fluorescence decrease slope, 10 min; at 10 µM; stronger effect = lower value.
The target in test [8] is Alpha-2C adrenergic receptor (Homo sapiens) (UniProt P18825). Briefly: compounds altering alpha2C-coupled GIRK flux – cell-based, HEK293 alpha2C/GIRK1/2, thallium flux, primary screen (AID 624).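 Further: slope of fluorescence ratio to pre-addition baseline per second over 15 to 24 s.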 Particulars: thallium flux BTC fluorescence, at 10 µM, actives lie on both sides.
Test [9] in a line: inhibitors of larval lipid processing in zebrafish, primary screen, whole organism, PED6 fluorescence, gall bladder and intestine (AID 686;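 active means a full or partial loss of lipid-probe fluorescence in the fish gall bladder, intestine or both, judged by eye; inactive means no fluorescence loss, or compound toxic to the fish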;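 further: larvae 5 to 7 days old with five fish per well; signal comes from phospholipase A2 cleavage of quenched PED6 carried via bile; overnight exposure to compound and PED6 before scoring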). Particulars: Zebrafish larvae PED6 lipid processing, fluorescence scoring; screened at 20 µM (by protocol).
Test [10] in a line: loss of swimming-algae plug formation – whole organism, Chlamydomonas reinhardtii, WT vs cilia-less mutant, absorbance, 96-well, primary screen (AID 463189;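 active means inhibition at or above 50% relative to wild type and mutant plate controls; inactive means inhibition below 50%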;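 further: 0% = wild type cc124 cells in DMSO and 100% = ciliumless bld1 mutant cells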). Particulars: Chlamydomonas reinhardtii gravitaxis, OD600 absorbance, 2 days; at 10 µM; stronger effect = higher value.
Test [11] is described as follows: blockers of RIG-like receptor reporter activation – cell-based, Sendai virus stimulus, luciferase, 10K MLSCN set, TLR/RLR signaling modifier project, primary screen (AID 602276;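 active means inhibition at or above 50% at 10 µM; inactive means inhibition below 50%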;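 further: firefly luciferase from ISG56 promoter only with Renilla not read in this screen; 0% = Sendai virus plus DMSO and 100% = medium plus DMSO without virus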). Particulars: HEK293 RL24 IRF3 luciferase reporter, at 10 µM, stronger effect = higher value.
Test [12] is described as follows: TLR3 IRF3 reporter activation blockers – cell-based, poly I:C stimulus, luciferase, 10K MLSCN set, primary screen (AID 602277;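 active means inhibition of the reporter signal at or above 50%; inactive means inhibition below 50%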). The conditions noted are these: HEK293-TLR3 RL24 IRF3 luciferase reporter, at 10 µM, stronger effect = higher value.
Where [13] appears, read: measured here: cell density z-score.
Where [14] appears, read: measured here: nuclear c-Myc green intensity z-score.
The mark [15] stands for this setting: measured here: nuclear pErk red intensity z-score, stronger effect = higher value.

The source made the active and inactive calls.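 How the source made its calls, unless noted: active means fluorescence slope after compound addition differing from the mean of all screened samples at 99.7% confidence, in either direction; inactive means the rest.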

Sequence of Alpha-2C adrenergic receptor (Homo sapiens) (P18825 whole entry, looked up): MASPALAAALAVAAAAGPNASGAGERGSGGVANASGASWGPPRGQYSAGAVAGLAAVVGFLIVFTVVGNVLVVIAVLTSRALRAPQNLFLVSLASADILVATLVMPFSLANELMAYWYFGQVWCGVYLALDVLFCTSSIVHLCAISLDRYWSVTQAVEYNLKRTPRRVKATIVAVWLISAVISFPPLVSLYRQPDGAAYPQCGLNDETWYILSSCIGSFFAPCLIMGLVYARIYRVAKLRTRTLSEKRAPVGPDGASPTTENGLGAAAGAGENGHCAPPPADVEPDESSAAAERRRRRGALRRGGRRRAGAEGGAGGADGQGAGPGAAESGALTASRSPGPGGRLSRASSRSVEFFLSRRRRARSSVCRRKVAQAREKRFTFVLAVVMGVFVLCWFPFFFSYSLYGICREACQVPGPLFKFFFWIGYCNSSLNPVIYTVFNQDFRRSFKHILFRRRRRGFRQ
Sequence of Dual specificity protein phosphatase 6 (Homo sapiens) (Q16828 whole entry, looked up): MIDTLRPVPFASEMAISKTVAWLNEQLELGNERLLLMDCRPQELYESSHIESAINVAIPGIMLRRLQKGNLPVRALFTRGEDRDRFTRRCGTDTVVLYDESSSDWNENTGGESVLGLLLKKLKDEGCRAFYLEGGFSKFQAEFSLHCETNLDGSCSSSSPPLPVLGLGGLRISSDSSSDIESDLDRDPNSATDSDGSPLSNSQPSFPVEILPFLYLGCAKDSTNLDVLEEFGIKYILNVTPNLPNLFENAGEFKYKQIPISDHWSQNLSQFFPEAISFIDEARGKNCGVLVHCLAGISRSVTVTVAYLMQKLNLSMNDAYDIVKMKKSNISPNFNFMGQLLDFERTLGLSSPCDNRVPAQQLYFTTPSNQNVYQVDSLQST
Sequence of Voltage-gated potassium channel subunit beta-2 (Rattus norvegicus) (P62483 whole entry, looked up): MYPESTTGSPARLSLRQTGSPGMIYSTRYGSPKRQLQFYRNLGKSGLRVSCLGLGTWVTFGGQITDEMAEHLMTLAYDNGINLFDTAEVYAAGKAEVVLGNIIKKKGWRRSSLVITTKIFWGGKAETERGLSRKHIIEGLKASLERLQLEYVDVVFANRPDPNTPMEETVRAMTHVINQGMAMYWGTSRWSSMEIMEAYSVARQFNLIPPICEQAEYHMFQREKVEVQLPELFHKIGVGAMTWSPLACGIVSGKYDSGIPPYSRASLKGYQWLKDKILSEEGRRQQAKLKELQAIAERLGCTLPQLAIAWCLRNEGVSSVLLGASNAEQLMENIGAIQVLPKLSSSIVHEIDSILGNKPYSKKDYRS

Regarding `N[C@@H](C(=O)N[C@@H]1C(=O)N2C(C(=O)O)=C(Cl)CS[C@H]12)c1ccccc1`, the cell count in test [1] stood at 693. Also, the inhibition (commonly the relative decrease from the control value, in per cent) is -2% (inactive) in test [1]; -84.8% (inactive) in test [3]; 7.39% (inactive) in test [5]; 21.4% (inactive) in test [10]; 12.2% (inactive) in [11]; 28.5% (inactive) in test [12]. Further, the inhibition of aggregation in test [2] is -5.3% (inactive). In addition, the nuclei count came out at 113% in test [2] and 122% in test [3]. Moreover, the values for the z-score in test [4] (setting [13]), in test [4] (setting [14]) and in [4] (setting [15]) were -0.332, -0.293 and -0.889, respectively. The fluorescence slope in test [6] was -0.441 (inactive). Further, in test [7], the NADPH fluorescence slope is -5.1e-05 (inactive). Besides, in [8], the slope was 0.00559 (inactive). For the same molecule, the molecule was classed as inactive in test [9].

As for `CCN(CC)C(=O)CSC1=C(C#N)C(c2ccco2)C(C(=O)OCCOC)=C(C)N1` (stereo not given), in test [1], the cell count came to 393. In addition, the inhibition was -8.6% (inactive) in test [1]; -184% (inactive) in test [3]; -3.98% (inactive) in test [5]; 14% (inactive) in test [10]; 2.19% (inactive) in [11]; 16.7% (inactive) in [12]. The inhibition of aggregation in test [2] was 15.4% (inactive). The nuclei count in test [2] was 104%; in test [3], 152%. In addition, the z-score in test [4] (setting [13]) was 0.81; in test [4] (setting [14]) it was -0.0131; in test [4] (setting [15]), 1.47. Moreover, the fluorescence slope in [6] was -0.378 (inactive). Further, the NADPH fluorescence slope in test [7] is -3e-05 (inactive). In [8], the slope is 0.00415 (inactive). Also, the call in test [9] was inactive.

As to `C=CCn1c(SCC#N)nc2c(c1=O)C(C)(C)Cc1ccccc1-2`, in test [1], the cell count amounted to 648. Also, the inhibition in [1] was -0.1% (inactive); in test [3], -30.9% (inactive); in test [5] it was 34.8% (inactive); in [10], 104% (active); in [11], -4.84% (inactive); in test [12], 6.72% (inactive). The inhibition of aggregation in [2] is 11.6% (inactive). The nuclei count in test [2] is 107%; in test [3] it was 136%. Also, the results for the z-score in [4] (setting [13]), in test [4] (setting [14]) and in [4] (setting [15]) were 1.4, 0.411 and -0.925, respectively. Moreover, in test [6], the fluorescence slope is -0.315 (inactive). The NADPH fluorescence slope in test [7] is -5.8e-06 (inactive). In addition, the slope in test [8] is 0.00525 (inactive). Also, the call in [9] was inactive.

As for `CC(=O)OCC(=O)[C@@]1(O)CC[C@H]2[C@@H]3CCC4=CC(=O)C=C[C@]4(C)[C@@]3(Cl)[C@@H](Cl)C[C@@]21C`, the cell count in [1] was 574. Besides, the inhibition in test [1] is -7.2% (inactive); in test [3], -50.9% (inactive); in [5], 11.3% (inactive); in test [10], 18.7% (inactive); in test [11] it was 5.49% (inactive); in test [12], 38.2% (inactive). Also, the inhibition of aggregation in test [2] was -27.9% (inactive). Also, the nuclei count worked out at 64.3% in test [2] and 118% in [3]. Moreover, the z-score in test [4] (setting [13]) was found to be 0.892; in test [4] (setting [14]), 0.179; in test [4] (setting [15]) it was 0.325. Further, the fluorescence slope in test [6] is -0.484 (inactive). Besides, the NADPH fluorescence slope in test [7] was -5.1e-05 (inactive). In addition, the slope in [8] is 0.00396 (inactive). In addition, the outcome in test [9] was inactive.

For the molecule `Cn1ccnc1SCCC#N`, the cell count in test [1] was 569. Besides, the inhibition is -2.2% (inactive) in test [1]; -10.9% (inactive) in test [3]; 6.04% (inactive) in test [5]; 3.16% (inactive) in [10]; 5.13% (inactive) in test [11]; 14.1% (inactive) in [12]. For the same molecule, the inhibition of aggregation in test [2] is -3.9% (inactive). Besides, the nuclei count in test [2] was 110%; in test [3] it was 116%. The z-score is -0.727 in [4] (setting [13]), 0.913 in test [4] (setting [14]) and -1.8 in test [4] (setting [15]). For the same molecule, the fluorescence slope in [6] was -0.51 (inactive). Further, the NADPH fluorescence slope in [7] was -0.000118 (inactive). Besides, in test [8], the slope was 0.00562 (inactive). Besides, in [9], the outcome was inactive.

On to `O=C(O)c1cc(O)c2c(c1)C(=O)c1cccc(O)c1C2=O`, for which the cell count in test [1] is 610. The inhibition is -3% (inactive) in test [1]; -98.1% (inactive) in [3]; 3.45% (inactive) in test [5]; 2.72% (inactive) in test [10]; 18% (inactive) in test [11]; 42.8% (inactive) in test [12]. For the same molecule, the inhibition of aggregation in [2] is 26.7% (inactive). Besides, the nuclei count in [2] is 100%; in test [3], 128%. The z-score in test [4] (setting [13]) is 0.571; in test [4] (setting [14]), -1.15; in test [4] (setting [15]), 1.27. In test [6], the fluorescence slope was -0.417 (inactive). Besides, in test [7], the NADPH fluorescence slope is -1.3e-05 (inactive). For the same molecule, the slope in test [8] is -0.00744 (active). Besides, the outcome in [9] was inactive.

Take `OC(CCN1CCCCC1)(c1ccccc1)c1ccccc1`: the cell count in test [1] worked out at 674. Besides, the inhibition in test [1] was -1.6% (inactive); in test [3], -75.5% (inactive); in [5], -0.493% (inactive); in test [10], -6.75% (inactive); in [11], 16.1% (inactive); in [12], 48% (inactive). Moreover, the inhibition of aggregation in test [2] is -18% (inactive). For the same molecule, the nuclei count in test [2] stood at 108%; in [3] it was 114%. Also, the z-score in [4] (setting [13]) was 0.144; in test [4] (setting [14]) it was -1.15; in test [4] (setting [15]), -0.931. In addition, the fluorescence slope in test [6] is -0.458 (inactive). Also, in test [7], the NADPH fluorescence slope is -3.9e-05 (inactive). The slope in [8] is 0.00533 (inactive). Moreover, in test [9], the molecule was called inactive.

As for `C=CCn1c(N)c(C(=O)OC(C)(C)C)c2nc3ccccc3nc21`, in test [1], the cell count came to 370. The inhibition in test [1] is -11.7% (inactive); in test [3], -104% (inactive); in [5] it was -2.59% (inactive); in test [10], 12.3% (inactive); in test [11], 12.2% (inactive); in test [12], -1.21% (inactive). Moreover, in [2], the inhibition of aggregation is -9.4% (inactive). In addition, the nuclei count in test [2] came out at 100%; in test [3] it was 124%. Also, the z-score in [4] (setting [13]) was 1.71; in test [4] (setting [14]) it was -2; in test [4] (setting [15]) it was -1.69. In [6], the fluorescence slope is -0.257 (inactive). In addition, in test [7], the NADPH fluorescence slope is 0.000211 (inactive). In test [8], the slope is 0.00615 (inactive). In [9], the molecule was called inactive.

Consider `CCC(C(=O)OCCN(CC)CC)c1ccccc1` (stereo not given), for which the cell count in test [1] amounted to 572. For the same molecule, the inhibition in [1] was -11.1% (inactive); in test [3], -56.9% (inactive); in [5] it was 19.2% (inactive); in test [10] it was 21.8% (inactive); in [11], 8.3% (inactive); in test [12], 34.3% (inactive). For the same molecule, the inhibition of aggregation in test [2] was -9.9% (inactive). In addition, the nuclei count in test [2] was found to be 104%; in [3], 130%. Also, the z-score in test [4] (setting [13]) amounted to 1.14; in test [4] (setting [14]), 1.04; in [4] (setting [15]) it was 0.111. For the same molecule, the fluorescence slope in test [6] was -0.459 (inactive). For the same molecule, the NADPH fluorescence slope in test [7] was -3.7e-05 (inactive). In addition, the slope in test [8] is 0.00422 (inactive). Also, the molecule was classed as inactive in test [9].

On to `CN1CCCN=C1COC(=O)C(O)(c1ccccc1)C1CCCCC1` (stereo not given), for which the cell count in test [1] was 703. For the same molecule, the inhibition is -0.1% (inactive) in test [1]; -113% (inactive) in test [3]; 3.45% (inactive) in test [5]; -8.88% (inactive) in [10]; 19.2% (inactive) in [11]; 50.5% (active) in [12]. Besides, in test [2], the inhibition of aggregation is 15.9% (inactive). Also, the nuclei count in [2] was found to be 107%; in test [3] it was 127%. In addition, the z-score is -0.149 in test [4] (setting [13]), -0.804 in [4] (setting [14]) and 0.222 in test [4] (setting [15]). Besides, in test [6], the fluorescence slope is -0.497 (inactive). The NADPH fluorescence slope in test [7] was -1.3e-05 (inactive). Moreover, the slope in test [8] is 0.00478 (inactive). In addition, the molecule was called inactive in test [9].
